Our source for the outcome, Potency and activity change, negative = inhibition values is PubChem BioAssay (NCATS).

A number with no mark means an inactive call. Inconclusive results are not listed. Active and inactive are the calls of the source. Calls follow the shape of the dose curve; as a rule, active = well fitted curve in the direction sought with a large enough effect; inconclusive = small, poorly fitted or top-dose-only effect, or another doubt; inactive = no such curve, though single readings can be large; an effect the other way counts as inactive or inconclusive.

Assay [1] concerns the target Lysine-specific demethylase 5B (Homo sapiens) (UniProt Q9UGL1). As to the kind of experiment: Optimization screen for KDM5B Histone Demethylases FDH coupled qHTS against the LOPAC library (AID 1347166). Also: 0% is about no effect. The essentials:
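KDM5BDeltaAP (200nM final) preincubated 10 min with compound, then 12.5uM H3K4Me3, 25uM a-ketoglutarate, ascorbate, Fe(II), NAD+ and FDH added; 50mM HEPES pH 7.5, 0.01% Tween-20. NADH fluorescence (340/450 nm) change over 30 min, room temperature.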

A short description of assay [2]: qHTS for inhibitors of adenylyl cyclases using a fission yeast platform: a pilot screen against the NCATS LOPAC library (AID 1347410).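 Also: plate controls were DMSO vehicle for no effect and DPI positive control for full effect.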 The essentials: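 Fission yeast qHTS: CHP2027 cells (AC9-GNAS-PDE4D2, fbp1-GFP), 5x10^6 cells/mL working density, EMM + His/Lys/Ura; LOPAC at up to 57 µM final; 18 h dark, 30C; GFP by laser cytometry. DPI positive control, DMSO vehicle.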

Assay [3] deals with Single-stranded DNA cytosine deaminase (Homo sapiens) (UniProt Q9GZX7). As to the kind of experiment: Validation qHTS assay for inhibitors of Activation Induced Cytidine Deaminase (AID): AID signal (AID 1347429). Also: % is scaled to controls: 0 for no effect and ±100 for the full control effect. The essentials:
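AID and UDG were combined and compounds added at final up to 114 uM, then DJC20/DJC23 FRET substrate was added for 4 hr at room temperature. NaOH was then added for 30 min before fluorescence was read at 540/590 nm.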
For orientation: In qHTS, concentration-response curves come from the screen itself.

A short description of assay [4]: Primary qHTS for inhibitors of La Crosse Virus (LACV) - induced cell death in SH-SY5Y cells (AID 1508616).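 Also: top concentration of the series differs between compounds; 0% = infected DMSO wells and 100% = uninfected DMSO wells; higher means more rescue of cells from virus-induced death.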 The essentials: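 Luminescent ATP readout (ATPLite 1step, 5 min room temperature) measured rescue from LACV-induced death after 6 days of infection at 0.01 MOI; normalized to infected DMSO wells and uninfected DMSO wells.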
The target of assay [5] is Calcium and integrin-binding protein 1 (Homo sapiens) (UniProt Q99828). In words: Validation qHTS for Identification of Calcium Integrin Binding protein 1 (CIB1) Competitor (AID 1508618). Also: % is scaled to controls: 0 for no effect and ±100 for the full control effect. The procedure, abridged:
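Displacement of FITC-alphaIIb peptide (100 nM) from CIB1-GST (1 uM) is monitored by polarization in quantitative HTS format; buffer carries 5 mM CaCl2 and 125 mM NaCl at pH 7.4, incubations are at room temperature.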

For assay [6], the system named is Zika virus NS2B-NS3 protease (linked construct). As to the kind of experiment: Primary screen NINDS Rhodamine qHTS for Zika virus inhibitors (AID 1347160). Also: nearly all actives have a fitted effect of over 55% in size. The following applies: outcome: dose series up to 57.1 µM unless noted. The essentials: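 Kinetic fluorescence (Ex 480 nm, Em 540 nm) over 15 min with 1.5 microM Rhodamine110 peptide and 25 nM linked protease.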

Assay [7] in a line: qHTS to identify inhibitors of the type 1 interferon - major histocompatibility complex class I in skeletal muscle: primary screen against the NCATS Pharmaceutical Collection (AID 1347407). Also: % is scaled to controls: 0 for no effect and ±100 for the full control effect. The procedure, abridged: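 Luminescence from HiBiT-tagged endogenous HLA-B*08:01 served as the read-out of IFN-beta-induced MHC class I in CRISPR-engineered C25cl48 myoblasts. Cells received 4 ng/ml IFN-beta plus compound (high final 46 uM, […]) for 24 h.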

Assay [8] concerns the target Protein phosphatase 1D (Homo sapiens) (UniProt O15297). As to the kind of experiment: RapidFire Mass Spectrometry qHTS Assay for Modulators of WT P53-Induced Phosphatase 1 (WIP1) (AID 1347424).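 Also: amount of dephosphorylated VEPPL-S-QETFS peptide product formed by WIP1.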 Also: potency is read from the fitted curve at half-maximal effect.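 As to activity change, negative = inhibition: series mostly up to about 63 µM; plate controls were DMSO wells for no effect and GSK830371 inhibitor control at 10 µM for full effect.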 The procedure, abridged: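 10 nM WIP1 + cpd, 1 h RT; + 2 uM VEPPL-pS-QETFS, 5 min RT; stop 0.5% formic acid; labelled product standard 1 uM; RapidFire MS. Buffer 50 mM Tris pH 7.5, 30 mM MgCl2, 1 mM TCEP.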

Assay [9] shares this target. As to the kind of experiment: Rhodamine-PBP qHTS Assay for Modulators of WT P53-Induced Phosphatase 1 (WIP1) (AID 1347425). Also: % of control where 0% means no effect. The essentials:
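5 nM WIP1 + 10 uM Rh-PBP, 50 mM Tris pH 7.5, 30 mM MgCl2, 1 mM TCEP, 0.1 mM EGTA, BSA; cpds pinned, 1 hr RT; + 10 uM phosphopeptide; fluorescence 1-min reads x 11 min; delta = f1 - f0.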

Assay [10] deals with Calcium and integrin-binding protein 1 (Homo sapiens) (UniProt Q99828). As to the kind of experiment: Primary qHTS for Identification of Calcium Integrin Binding Protein 1 (CIB1) Competitor (AID 1508620). Also: potency is read from the fitted curve at half-maximal effect. The essentials:
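CIB1-GST (1 uM final) and compound incubated 15 min at room temperature before adding FITC-alphaIIb peptide tracer (100 nM final). Competition for binding read by fluorescence polarization (ex 480, em 540) after another 15 min at room temperature.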

Assay [11] is described as follows: Confirmatory screen NINDS Rhodamine qHTS for Zika virus inhibitors (AID 1347161). Also: nearly all actives have a fitted effect of over 60% in size. Also: potency is read from the fitted curve at half-maximal effect.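 As to activity change, negative = inhibition: purified Zika NS2B-NS3 protease with linked NS2B cofactor domain and Rhodamine110 peptide substrate; series mostly up to about 110 µM; plate controls were no-inhibitor control for no effect and no-enzyme control for full effect.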 The procedure, abridged:
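qHTS dose-response: 25 nM linked protease, pH 8.0 Tris/Tween buffer, cpd titration, 15 min RT preinc, 1.5 microM Rhod110 peptide, 15 min reaction (~15% conversion), Ex480/Em540; 4-parameter Hill fit.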

The test system of assay [12] is Zika virus NS2B-NS3 protease (linked). As to the kind of experiment: 384 well plate NINDS AMC confirmatory qHTS for Zika virus inhibitors (AID 1347163). Also: potency is read from the fitted curve at half-maximal effect; nearly all actives have a fitted effect of over 50% in size. The procedure, abridged:
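Linked protease 5/30/60 nM final; cpds up to 1 mM final, ~15 min preinc. Substrate Ac-VKTGKR-AMC 30 microM final. RT, dark, 25 min; FI ex 355/em 460; normalized to no-enzyme/no-inhibitor ctrls.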

In assay [13] the test system is Zika virus NS2B-NS3 protease (linked construct). As to the kind of experiment: 384 well plate NINDS Rhodamine confirmatory qHTS for Zika virus inhibitors (AID 1347164).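 Also: fluorescence from protease cleavage of Ac-LKRR-rhodamine 110 substrate; potency is read from the fitted curve at half-maximal effect; nearly all actives have a fitted effect of over 65% in size.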 The following applies: rhodamine-110 peptide substrate fluorescence. The essentials:
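Enzyme (final 5/30/60 nM) + cpd (DMSO), ~15 min; add Ac-LKRR-Rd 10 microM final; 25 min RT, dark; FI ex 485/em 538; normalized to no-enzyme, no-inhibitor ctrls; aprotinin intraplate ctrl.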

Assay [14] in a line: Vero cells viability qHTS for Zika virus inhibitors (AID 1347167). Also: % is scaled to controls: 0 for no effect and ±100 for the full control effect. The essentials: (§1)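 Compounds were tested in concentration series on cells grown in DMEM containing 4% FBS. After 24 to 48 hours, cellular ATP was measured by luminescence with CellTiter Glo.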
Assay [15] can be described thus: HepG2 cells viability qHTS for Zika virus inhibitors (AID 1347168). Also: % is scaled to controls: 0 for no effect and ±100 for the full control effect. The procedure, abridged:
as §1

Assay [16] can be described thus: Tertiary RLuc qRT-PCR qHTS assay for Zika virus inhibitors (AID 1347169). Also: top concentration of the series differs between compounds; % is scaled to controls: 0 for no effect and ±100 for the full control effect; nearly all actives have a fitted effect of over 55% in size. The essentials: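 Vero, 1,000 cells/well, o/n 37 C; cpd pinned in DMSO; ZIKV-RLuc Cambodian, MOI 1-2, 48-72 h 37 C; live-cell RLuc substrate, lum read at 1-1.5 h.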
In general terms: Quantitative PCR measures a nucleic acid by following its amplification.

Assay [17] can be described thus: Counterscreen qHTS for small molecule stabilizers of the endoplasmic reticulum resident proteome: GLuc-NoTag assay (AID 1508627).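 Also: SH-SY5Y cells given compound then 100 nM thapsigargin to empty ER calcium; series mostly up to about 76 µM; 0% = thapsigargin alone and -100% = DMSO vehicle control.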 The procedure, abridged:
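Luminescence of Gaussia luciferase secreted into the medium (coelenterazine, 0.07x final, unlysed cells) was the read-out. Human SH-SY5Y neuroblastoma cells constitutively secreting untagged GLuc received compound for 19 h, then 100 nM thapsigargin for 4 h.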
In general terms: A counterscreen serves to expose hits that act by an unwanted route or on another target.

A short description of assay [18]: qHTS to identify inhibitors of the type 1 interferon - major histocompatibility complex class I in skeletal muscle: primary screen against the NCATS Mechanism Interrogation Plate v5.0 (MIPE) Libary (AID 1347411). Also: nearly all actives have a fitted effect of over 65% in size. Also: potency is read from the fitted curve at half-maximal effect.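 As to activity change, negative = inhibition: plate controls were vehicle for no effect and reference inhibitor for full effect.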 The procedure, abridged:
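Immortalized human C25cl48 myoblasts with HiBit knocked into endogenous HLA-B*08:01 were stimulated with 4.0 ng/ml IFN-beta and exposed to compounds (11-point 1:3 titration, top 46 uM final) for 24 hrs at 37 C; HiBiT lytic luminescence measured.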

Chain of Protein phosphatase 1D (Homo sapiens) (O15297 whole entry, looked up): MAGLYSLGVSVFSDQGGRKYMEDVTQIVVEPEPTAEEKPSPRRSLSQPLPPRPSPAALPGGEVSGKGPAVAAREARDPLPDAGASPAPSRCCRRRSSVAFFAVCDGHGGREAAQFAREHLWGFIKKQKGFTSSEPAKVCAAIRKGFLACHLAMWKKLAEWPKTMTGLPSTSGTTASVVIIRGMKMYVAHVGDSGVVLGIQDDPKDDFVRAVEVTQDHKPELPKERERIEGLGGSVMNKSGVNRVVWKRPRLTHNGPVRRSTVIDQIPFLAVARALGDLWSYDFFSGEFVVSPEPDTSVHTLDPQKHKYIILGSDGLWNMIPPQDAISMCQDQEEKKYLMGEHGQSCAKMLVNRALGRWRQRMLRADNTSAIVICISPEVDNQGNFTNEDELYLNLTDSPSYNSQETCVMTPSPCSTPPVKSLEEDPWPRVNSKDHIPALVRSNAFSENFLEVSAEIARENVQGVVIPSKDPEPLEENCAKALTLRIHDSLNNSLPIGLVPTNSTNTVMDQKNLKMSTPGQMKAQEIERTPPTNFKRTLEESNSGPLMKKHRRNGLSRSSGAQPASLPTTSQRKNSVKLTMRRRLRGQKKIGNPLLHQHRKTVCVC
Chain of Calcium and integrin-binding protein 1 (Homo sapiens) (Q99828 whole entry, looked up): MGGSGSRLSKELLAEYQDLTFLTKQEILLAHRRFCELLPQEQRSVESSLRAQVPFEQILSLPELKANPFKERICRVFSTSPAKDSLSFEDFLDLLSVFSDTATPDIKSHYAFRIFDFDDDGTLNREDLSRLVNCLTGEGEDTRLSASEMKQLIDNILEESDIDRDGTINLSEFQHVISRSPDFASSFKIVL
Chain of Single-stranded DNA cytosine deaminase (Homo sapiens) (Q9GZX7 whole entry, looked up): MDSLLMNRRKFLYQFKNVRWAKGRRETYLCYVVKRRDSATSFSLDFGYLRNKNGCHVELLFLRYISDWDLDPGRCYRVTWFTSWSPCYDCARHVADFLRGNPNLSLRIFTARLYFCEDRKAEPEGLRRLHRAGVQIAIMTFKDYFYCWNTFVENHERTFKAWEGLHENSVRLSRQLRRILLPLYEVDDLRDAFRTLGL
Chain of Lysine-specific demethylase 5B (Homo sapiens) (Q9UGL1 whole entry, looked up): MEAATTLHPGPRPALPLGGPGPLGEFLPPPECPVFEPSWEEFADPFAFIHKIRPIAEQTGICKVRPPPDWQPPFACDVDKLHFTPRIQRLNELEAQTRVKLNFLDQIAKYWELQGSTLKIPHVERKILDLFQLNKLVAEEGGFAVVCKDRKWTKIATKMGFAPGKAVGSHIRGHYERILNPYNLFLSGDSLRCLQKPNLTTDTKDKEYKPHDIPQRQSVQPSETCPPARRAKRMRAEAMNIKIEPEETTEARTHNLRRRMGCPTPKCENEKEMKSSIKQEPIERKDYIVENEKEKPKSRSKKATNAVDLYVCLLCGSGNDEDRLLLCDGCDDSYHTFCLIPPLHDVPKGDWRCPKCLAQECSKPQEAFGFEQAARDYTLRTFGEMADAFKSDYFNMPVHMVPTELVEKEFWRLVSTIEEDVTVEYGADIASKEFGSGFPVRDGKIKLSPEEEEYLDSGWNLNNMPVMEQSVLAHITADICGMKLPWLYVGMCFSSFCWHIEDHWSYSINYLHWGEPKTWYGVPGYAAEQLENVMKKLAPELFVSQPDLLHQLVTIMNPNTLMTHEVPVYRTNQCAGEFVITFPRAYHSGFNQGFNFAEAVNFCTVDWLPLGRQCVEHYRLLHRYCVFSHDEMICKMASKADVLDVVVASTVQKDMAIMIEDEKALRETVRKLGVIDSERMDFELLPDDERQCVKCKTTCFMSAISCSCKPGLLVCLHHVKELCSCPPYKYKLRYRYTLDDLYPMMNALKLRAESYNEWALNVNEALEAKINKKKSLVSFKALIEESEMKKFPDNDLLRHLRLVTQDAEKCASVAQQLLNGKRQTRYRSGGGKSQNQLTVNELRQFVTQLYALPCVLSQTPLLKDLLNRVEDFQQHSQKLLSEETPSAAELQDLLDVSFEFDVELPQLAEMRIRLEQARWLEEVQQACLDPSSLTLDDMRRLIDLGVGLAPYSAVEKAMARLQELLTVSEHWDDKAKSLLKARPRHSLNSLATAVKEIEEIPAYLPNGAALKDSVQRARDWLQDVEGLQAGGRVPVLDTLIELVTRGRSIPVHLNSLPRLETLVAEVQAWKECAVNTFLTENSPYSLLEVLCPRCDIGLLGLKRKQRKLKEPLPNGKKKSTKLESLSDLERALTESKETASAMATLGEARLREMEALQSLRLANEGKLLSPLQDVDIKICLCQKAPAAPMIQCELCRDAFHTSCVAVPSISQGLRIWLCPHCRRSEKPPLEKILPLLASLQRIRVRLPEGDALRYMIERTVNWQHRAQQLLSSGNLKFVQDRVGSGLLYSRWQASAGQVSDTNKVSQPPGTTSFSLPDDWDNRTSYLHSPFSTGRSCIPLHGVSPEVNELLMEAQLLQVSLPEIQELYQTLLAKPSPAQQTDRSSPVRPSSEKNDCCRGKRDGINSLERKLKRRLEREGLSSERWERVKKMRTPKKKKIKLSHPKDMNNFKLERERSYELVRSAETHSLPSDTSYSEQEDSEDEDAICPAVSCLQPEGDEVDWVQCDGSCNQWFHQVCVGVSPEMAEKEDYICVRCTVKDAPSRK

For `C[N+](C)(C)CCO`, the compound was classed as inactive in assay [1], in assay [2], in assay [3], in assay [4] and in assay [5].
Turning to `O=C1CC[C@H](C(=O)N2CCCCC2)N1`, the compound was classed as inactive in assay [6] and in assay [9]. The Potency result in assay [7], in assay [8] and in [10] was “inactive” in each case.
On to `COC(=O)C1=C(C)NC(COC(N)=O)=C(C(=O)OC(C)C)C1c1cccc(Cl)c1Cl` (centres undefined), for which the result in assay [6] and in [4] was inactive. For the same compound, the Potency result in [7], in [8] and in [10] was “inactive” each time.
As to `CO[C@]1(NC(=O)CSC(F)F)C(=O)N2C(C(=O)O)=C(CSc3nnnn3CCO)CO[C@H]21`, the outcome in assay [6] and in assay [9] was inactive. Further, the Potency result in [7], in assay [8] and in [10] was “inactive” throughout.
Regarding `CCC(=O)O[C@H]1[C@H](O[C@@H]2[C@@H](C)[C@H](O[C@H]3C[C@@](C)(OC)[C@@H](O)[C@H](C)O3)[C@@H](C)C(=O)O[C@H](CC)[C@@](C)(O)[C@H](O)[C@@H](C)C(=O)[C@H](C)C[C@@]2(C)O)O[C@H](C)C[C@@H]1N(C)C`, the Potency in [11] is 2.78 µM (active); in [12], 355 µM (active); in [13], 63.1 µM (active). For the same compound, the result in [14], in [15], in [9] and in [4] was inactive. The Potency result in [16], in assay [7], in assay [10] and in assay [17] was “inactive” in each case.
Regarding `O=C1[C@@H]2[C@H]3CC[C@H](C3)[C@@H]2C(=O)N1CCCCN1CCN(c2ncccn2)CC1`, the compound was called inactive in assay [6], in [9] and in assay [4]. Besides, the Potency entry in [7], in assay [8] and in [10] was “inactive” throughout.
Take `N[C@@H](Cc1cc(I)c(O)c(I)c1)C(=O)O`: the outcome in [14], in assay [15] and in assay [4] was inactive. For the same compound, the Potency result in assay [16], in assay [7] and in [17] was “inactive” in each case. In assay [8], the Potency is 20 µM (active).
Regarding `Brc1ccc([C@H]2CN3CCSC3=N2)cc1`, the compound was classed as inactive in assay [6], in [2], in assay [3], in assay [4] and in [5]. In assay [10], the Potency result is “inactive”.
In the case of `CCN1C(=O)c2ccccc2C1Nc1ccc(OCCN2CCCCC2)cc1` (centres undefined), in assay [6], the result was inactive. The Potency result in [7], in [8] and in assay [10] was “inactive” each time.
Turning to `Nc1cccc2c(N)cccc12`, the Potency entry in [7] is “inactive”.
Take `C[C@H]1C[C@H]2[C@@H]3CCC4=CC(=O)C=C[C@]4(C)[C@H]3C(=O)C[C@]2(C)[C@@]1(O)C(=O)CO`: the Potency result in assay [7], in assay [18], in assay [8] and in [10] was “inactive” in each case. Besides, the call in [9] and in assay [4] was inactive.
On to `CC(C)N(CCC(=O)c1ccc2ccccc2c1)Cc1ccccc1`, for which the compound was classed as inactive in [6], in assay [2], in assay [3] and in [5]. For the same compound, the Potency is 5.87 µM (active) in assay [18] and 28.2 µM (active) in [10].
With `C=CC[N+]1([C@H]2C[C@H]3[C@@H]4CC[C@H]5C[C@H](OC(C)=O)[C@@H](N6CCCCC6)C[C@]5(C)[C@H]4CC[C@]3(C)[C@H]2OC(=O)CC)CCCCC1`, the call in assay [6] and in assay [4] was inactive. Moreover, the Potency entry in assay [7], in assay [8] and in [10] was “inactive” throughout.
In the case of `O=C(CCCCC(=O)Nc1c(I)cc(I)c(C(=O)O)c1I)Nc1c(I)cc(I)c(C(=O)O)c1I`, the Potency result in assay [11], in assay [7], in [8] and in assay [10] was “inactive” in each case. The activity change, negative = inhibition in [16] was 2.99% [at 5.25 µM]. Further, the compound was classed as inactive in [9] and in [4].
